These results are taken from PubChem BioAssay (NCI).

The structures appear in SMILES notation. Compounds without any hit were thinned out: in the full panel of roughly 83,000, 20% have a hit.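 48-hour exposure, single concentration, 96-well plates; percent growth endpoint where 0 means no net growth. Active: below 10.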 Values without a mark were called inactive. Calls of active or inactive are those of the source.

Some test systems named below: HCT-15 colon; HT29 colon; SNB-75 CNS; SNB-19 CNS; PC-3 prostate; SK-MEL-5 melanoma; UACC-62 melanoma; LOX IMVI melanoma; SK-MEL-28 melanoma; U251 CNS.
Experiment in all cases: NCI-60 one-dose screen, 48 h (100 = growth as untreated, 0 = no growth, -100 = all killed)
What all share (settings): 10 µM unless noted

`CCNc1cc(S(=O)(=O)O)ccc1C`: the growth was 105% in the assay with HCT-15 colon; 102% in the assay on HT29 colon; 99.4% in the assay on SNB-75 CNS; 104% with SNB-19 CNS; 90.5% in the assay on PC-3 prostate; 102% in the assay with SK-MEL-5 melanoma. In addition, the growth with UACC-62 melanoma was 105%; in the assay on LOX IMVI melanoma, 97.2%; in the assay with SK-MEL-28 melanoma it was 108%.
Take `COc1ccc(-c2ccc(NC(=O)Nc3ccc(Cl)c(C(F)(F)F)c3)c(C)n2)cc1`: the growth in the assay with HCT-15 colon is 37.8%; in the assay on HT29 colon, 46.4%; in the assay with SNB-75 CNS, 73.4%; with SNB-19 CNS, 57.3%; in the assay on PC-3 prostate, 14.7%; in the assay with SK-MEL-5 melanoma, 55.7%. Further, the values for the growth with UACC-62 melanoma, with LOX IMVI melanoma and in the assay on SK-MEL-28 melanoma were 65.6%, 64.5% and 71.4%, respectively.
On to `CC(=O)c1cc2c(N)c(C(=O)Nc3cccc(Cl)c3)sc2nc1C`, for which the growth is 72.4% in the assay on HCT-15 colon; 82.3% in the assay with HT29 colon; 82.6% in the assay on SNB-75 CNS; 91.3% with SNB-19 CNS; 74.4% with PC-3 prostate; 43.2% in the assay with SK-MEL-5 melanoma. Moreover, the growth in the assay on UACC-62 melanoma was 56.2%; in the assay on LOX IMVI melanoma it was 89.5%; with SK-MEL-28 melanoma, 92.9%.
`Cc1cc(Nc2ccc(Cl)c(Cl)c2)nc(N)n1`: the growth is 97.3% in the assay with HCT-15 colon; 86.9% in the assay with HT29 colon; 72.3% with SNB-75 CNS; 107% in the assay with SNB-19 CNS; 89.6% in the assay with PC-3 prostate; 83.9% with SK-MEL-5 melanoma. Also, the growth in the assay with UACC-62 melanoma is 89.1%; in the assay on LOX IMVI melanoma, 100%; in the assay with SK-MEL-28 melanoma, 101%.
Regarding `COc1cc(NC(C)CCCN2C(=O)c3ccccc3C2=O)c2nc(C)ccc2c1OC` (stereo unspecified), the growth in the assay with HCT-15 colon was 89.8%; with HT29 colon, 98.4%; with SNB-75 CNS it was 82.6%; in the assay with SNB-19 CNS it was 99.7%; in the assay on PC-3 prostate, 81.1%; in the assay with SK-MEL-5 melanoma, 88.5%. In addition, the growth in the assay on UACC-62 melanoma is 74.9%; with LOX IMVI melanoma, 85.7%.
As to `Nc1ncnc2c1ncn2C1OC(COC(c2ccccc2)(c2ccccc2)c2ccccc2)C(O)C1O` (stereo unspecified), the growth is 98.2% in the assay on HCT-15 colon; 82.8% with HT29 colon; 76.2% in the assay with SNB-75 CNS; 96.5% with SNB-19 CNS; 88.7% in the assay with PC-3 prostate; 92.3% in the assay with SK-MEL-5 melanoma. In addition, the growth with UACC-62 melanoma is 95.6%; in the assay with LOX IMVI melanoma it was 91.4%; in the assay with SK-MEL-28 melanoma, 96.2%.
For `c1ccc(-c2nc3sc(C(c4ccccc4)c4ccccc4)nn3c2-c2ccccc2)cc1`, the growth is 87.9% in the assay with HCT-15 colon; 94.9% with HT29 colon; 85% with SNB-75 CNS; 109% in the assay on SNB-19 CNS; 78.7% with PC-3 prostate; 89.4% in the assay on LOX IMVI melanoma. Moreover, the growth with SK-MEL-28 melanoma was 102%.
As to `O=C(Nc1ccc(-n2cc(-c3ccncc3)c(-c3ccc(O)c(Cl)c3)n2)cc1)c1ccc(Cl)c(C(F)(F)F)c1`, the growth in the assay on HCT-15 colon is 7.89% (active); in the assay on HT29 colon, -33.9% (active); with SNB-19 CNS, 40.2%; in the assay on U251 CNS it was 15.7%; in the assay on PC-3 prostate, 14.4%; in the assay with SK-MEL-5 melanoma, -46.7% (active). The growth is 71.2% in the assay with UACC-62 melanoma and -47.6% (active) in the assay with LOX IMVI melanoma.
For the compound `C=C1C(=O)O[C@H]2[C@H]1CC/C(COC(=O)c1ccc3ccccc3c1)=C\CC[C@@]1(C)O[C@@H]21`, the growth with HCT-15 colon was -45.4% (active); in the assay with HT29 colon, -87.5% (active); in the assay on SNB-75 CNS, 25.1%; in the assay on SNB-19 CNS, 11.6%; in the assay with PC-3 prostate, -64% (active); in the assay on SK-MEL-5 melanoma, -74.6% (active). Besides, the growth in the assay on UACC-62 melanoma is -73% (active); in the assay with LOX IMVI melanoma, -89.7% (active); with SK-MEL-28 melanoma, -61.2% (active).
With `CN1C(=O)C2(NN=C(c3cccc4ccccc34)S2)c2ccccc21` (stereo unspecified), the growth is 28.3% with HCT-15 colon; 50.8% in the assay on HT29 colon; 73.4% with SNB-75 CNS; 33.7% with SNB-19 CNS; 19.7% with PC-3 prostate; 41.8% in the assay with SK-MEL-5 melanoma. In addition, the growth is 17.2% in the assay with UACC-62 melanoma, 31.3% in the assay with LOX IMVI melanoma and 32.4% with SK-MEL-28 melanoma.
As to `NS(=O)(=O)c1ccc(-n2nc(-c3ccc(Cl)cc3)ccc2=O)cc1`, the growth was 84.5% with HCT-15 colon; 104% in the assay on HT29 colon; 86% in the assay on SNB-75 CNS; 86.8% in the assay with SNB-19 CNS; 85.6% in the assay with PC-3 prostate; 83.1% in the assay on SK-MEL-5 melanoma. The growth is 61.4% in the assay with UACC-62 melanoma, 95.8% in the assay on LOX IMVI melanoma and 90.3% in the assay with SK-MEL-28 melanoma.
On to `CC(=O)Nc1ccc(OC(=O)c2ccccc2O)cc1`, for which the growth was 107% in the assay with HCT-15 colon; 113% in the assay with HT29 colon; 114% in the assay with SNB-75 CNS; 100% in the assay on SNB-19 CNS; 94.8% in the assay with PC-3 prostate; 109% with SK-MEL-5 melanoma. For the same compound, the growth in the assay on UACC-62 melanoma is 102%; in the assay with LOX IMVI melanoma it was 99.7%; in the assay with SK-MEL-28 melanoma, 120%.
As to `Cc1ccc2c(C3C(C#N)=C(N)Oc4cc5ccccc5cc43)cc(=O)oc2c1` (stereo unspecified), the growth is 31% in the assay on HCT-15 colon; 6.66% (active) in the assay with HT29 colon; 20.3% in the assay with SNB-75 CNS; 29.9% in the assay with SNB-19 CNS; 18.8% with PC-3 prostate; 13.6% in the assay on SK-MEL-5 melanoma. The results for the growth in the assay with UACC-62 melanoma, in the assay with LOX IMVI melanoma and in the assay on SK-MEL-28 melanoma were 39.2%, 38.4% and 64.4%, respectively.
As to `OCc1cn(-c2ccc(Cl)cc2)nc1-c1ccc(O)cc1`, the growth with HCT-15 colon is 93.7%; in the assay with HT29 colon, 92.6%; in the assay on SNB-75 CNS, 83.3%; in the assay with SNB-19 CNS, 104%; in the assay on PC-3 prostate, 96.5%; in the assay on SK-MEL-5 melanoma it was 95.4%. Besides, the growth in the assay with UACC-62 melanoma was 100%; in the assay with LOX IMVI melanoma it was 92.2%; in the assay with SK-MEL-28 melanoma, 108%.
As for `Cc1cn(C2CC(F)C(CO)O2)c(=O)[nH]c1=O` (stereo unspecified), the growth in the assay on HCT-15 colon is 107%; in the assay on HT29 colon, 98.9%; in the assay with SNB-75 CNS it was 81.8%; in the assay with SNB-19 CNS, 90.1%; with PC-3 prostate it was 93.8%; in the assay on SK-MEL-5 melanoma, 74.4%. The results for the growth in the assay with UACC-62 melanoma, with LOX IMVI melanoma and with SK-MEL-28 melanoma were 81.1%, 97.7% and 105%, respectively.
